In all, about 39,000 sequences were measured (“fluorescence intensity (a.u.)”: median about 4,300, highest 2% from about 39,000 on). This is one part of a sample in which the highest values are shown more often than they occur.
molecular target: T1, OsSMF1 (Oryza sativa, UniProt Q6ZLB0 1-436); assay: protein-binding microarray (RPBM); PBS, 2% BSA, 51.3 ng/ul salmon testes DNA, 50 uM zinc acetate, 200 nM TF, 25 C, 1 h; high values mean tight binding; settings: protein: recombinant; tags: N-terminal polyhistidine and DsRed monomer fusion (pET32a); chain copies: 2; label: CyDye5-dUTP incorporated in the synthesized complementary strand; 3' TTTTT single-stranded linker to array surface; dsDNA, one strand shown
T1 sequence: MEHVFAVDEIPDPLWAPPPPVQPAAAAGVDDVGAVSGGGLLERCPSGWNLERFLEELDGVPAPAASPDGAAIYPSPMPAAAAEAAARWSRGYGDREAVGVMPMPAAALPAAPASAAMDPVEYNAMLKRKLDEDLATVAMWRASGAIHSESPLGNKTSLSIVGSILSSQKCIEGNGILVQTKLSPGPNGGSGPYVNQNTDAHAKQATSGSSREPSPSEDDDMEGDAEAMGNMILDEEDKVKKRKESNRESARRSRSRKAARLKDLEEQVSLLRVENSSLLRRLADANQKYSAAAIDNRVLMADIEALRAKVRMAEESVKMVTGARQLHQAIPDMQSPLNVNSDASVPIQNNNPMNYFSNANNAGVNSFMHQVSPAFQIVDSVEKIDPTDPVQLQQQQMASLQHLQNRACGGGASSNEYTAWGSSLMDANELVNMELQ
Summary of the method: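 Transcription factors were each fused at the N-terminus to a polyhistidine tag plus DsRed and expressed in E. coli BL21-CodonPlus before Ni–NTA purification. Binding to a double-stranded custom Agilent array was carried out with 200 nM protein at 25 °C for 1 h in PBS, 2% BSA, salmon testes DNA and 50 µM zinc acetate. The binding signal is per-feature fluorescence intensity, in arbitrary units, on an Axon 4000B scanner.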

| Sequence | binding signal |
| --- | --- |
| CATAATTTTAGGTATCGCTAGGATTTAATTTACACTGTAGCGGAGTCACCTAGTGCAG | 3370 fluorescence intensity (a.u.) |
| AGTAGAGAGATCTTGACAAAGTCATCGGTGATGAAGTCGACGGAGTCACCTAGTGCAG | 3570 fluorescence intensity (a.u.) |
| TATCCAAAATTTCATCCAACTCTTGTGGGAGAAACGGACACGGAGTCACCTAGTGCAG | 39500 fluorescence intensity (a.u.) |
| AGAAGAGGTGATGTATAAAACATGTCACGATTTAATATCTCGGAGTCACCTAGTGCAG | 4070 fluorescence intensity (a.u.) |
| TTTCCAATCACGTATTCCGGACAAAGGCCTAAACCTGCTCCGGAGTCACCTAGTGCAG | 35800 fluorescence intensity (a.u.) |
| CACATTGAGTCAGCTGCCACGTCGGATAAAACCGGAGTCACGGAGTCACCTAGTGCAG | 15000 fluorescence intensity (a.u.) |
| CTCCGTCCACTGGACAGGGCAGAGGCTGCCTACCAGACACCGGAGTCACCTAGTGCAG | 4640 fluorescence intensity (a.u.) |
| ATAATATAAAACGGATGGATCACATGCTATGAACCTATGACGGAGTCACCTAGTGCAG | 51200 fluorescence intensity (a.u.) |
| ACCAGTCCCAAATCAAACAGTCCTACTAGTTGCATTTTGTCGGAGTCACCTAGTGCAG | 47200 fluorescence intensity (a.u.) |
| TCCAAAAGTTCTTGATGTGGCATGGTGGACATGAATTTGTCGGAGTCACCTAGTGCAG | 5240 fluorescence intensity (a.u.) |
| CTATATATGTGACGCTGACGTTCCTCATCTCCCAAGCTGCCGGAGTCACCTAGTGCAG | 7040 fluorescence intensity (a.u.) |
| GAAGTGGTTCTGCACTGTGATTTGAAGCCTAGCAACGTGCCGGAGTCACCTAGTGCAG | 35800 fluorescence intensity (a.u.) |
| GGAGAAAATTGCGGAGGGGATCCACAGTTCCAGCCGCGTGCGGAGTCACCTAGTGCAG | 3190 fluorescence intensity (a.u.) |
| GAAGGCGGCGCGGAAGTCGGCGCCGGCGACCGGCGGCGTGCGGAGTCACCTAGTGCAG | 9120 fluorescence intensity (a.u.) |
| CTTGTGGCCGGCGCAGCCGCCGCACCCCTCCGACGTGTTCCGGAGTCACCTAGTGCAG | 5380 fluorescence intensity (a.u.) |
| AGAAGGGGAGAAAAGGAAACCGATCTCGGTCATGGCCACGCGGAGTCACCTAGTGCAG | 50900 fluorescence intensity (a.u.) |
| TGATTTAAACATGTTATGTAAGGAGAGTTGGAGACAGATACGGAGTCACCTAGTGCAG | 22000 fluorescence intensity (a.u.) |
| CTTCATACTGCAGTATCTGAAAAGATGTCATTGTAAAGTTCGGAGTCACCTAGTGCAG | 3140 fluorescence intensity (a.u.) |
| GAGGTGGGGTGGCTTAGTGACCTCGTGTCGTAGATTGGATCGGAGTCACCTAGTGCAG | 4900 fluorescence intensity (a.u.) |
| ACCTCCGGCCCACGGACGCGACGCGCTTACACACATGGCCCGGAGTCACCTAGTGCAG | 3580 fluorescence intensity (a.u.) |
| ACTATATATATACACTACGGTTGACAAAGACATCCCAACACGGAGTCACCTAGTGCAG | 3240 fluorescence intensity (a.u.) |
| TTCGTGGCGGCTCCTCCTGTGCCATGGCCGCCGATGGTGACGGAGTCACCTAGTGCAG | 3320 fluorescence intensity (a.u.) |

| Sequence | binding signal |
| --- | --- |
| CGGGTAGGCGAACACGTCGCTGACGCCGCACCGCTCCAGCCGGAGTCACCTAGTGCAG | 6760 fluorescence intensity (a.u.) |
| AACGGGGCCTCGTAGCAACAGCTCTGACGCACGTGACCTCCGGAGTCACCTAGTGCAG | 5400 fluorescence intensity (a.u.) |
| TGAGAGGTCTACATCATTACATGTCAAGACAAGACTACCACGGAGTCACCTAGTGCAG | 4540 fluorescence intensity (a.u.) |
| GTTCAGCTATCAAAGTCCCTGAATAGTTTAGATTTACATTCGGAGTCACCTAGTGCAG | 14100 fluorescence intensity (a.u.) |
| TCCAGGGAGCCGCGGTGGCATATGTTGCTGACATGTTTTCCGGAGTCACCTAGTGCAG | 5340 fluorescence intensity (a.u.) |
| TCTGCTGATGATCTCTCTCTCTCTCTGTTTCAAAGCTGATCGGAGTCACCTAGTGCAG | 44700 fluorescence intensity (a.u.) |
| CTCCATTTTCTCCGGTTTTCGCCGCAGAGTAGGAGCTGAACGGAGTCACCTAGTGCAG | 21400 fluorescence intensity (a.u.) |
| ACATTGACTCAGCCACCACGTCACCTAAAATCGGGAACAGCGGAGTCACCTAGTGCAG | 13000 fluorescence intensity (a.u.) |
| AATGTAATAAATTGTAGATGTCATTGCTATGCATGCATGACGGAGTCACCTAGTGCAG | 3920 fluorescence intensity (a.u.) |
| ATATATACTCCAAGCTCGGTGAGCCAGCATCACCACCAACCGGAGTCACCTAGTGCAG | 3220 fluorescence intensity (a.u.) |
| TTTCCGCTATCGCGGTGCGCGCGGAAGGCCCCGCTGCGGCCGGAGTCACCTAGTGCAG | 39200 fluorescence intensity (a.u.) |
| ATCTGTTAGGTATTTAATTTATTTTCTTTTGCTATGTCAGCGGAGTCACCTAGTGCAG | 3880 fluorescence intensity (a.u.) |
| GTTAGCGTGGCATGCCACGTCATCTCACGAAGCGGGTTAGCGGAGTCACCTAGTGCAG | 18100 fluorescence intensity (a.u.) |
| TATTTGTATTATGTTGCAAATGTTGCAATATATATATTTACGGAGTCACCTAGTGCAG | 15300 fluorescence intensity (a.u.) |
| TTTAGATGGCGGTTTTGGCTGACGTGGCGTCTACGTGACGCGGAGTCACCTAGTGCAG | 30700 fluorescence intensity (a.u.) |
| TCAAATTGAAAGTTTCCAAAATTTTCAAATCTGGACTTGACGGAGTCACCTAGTGCAG | 43500 fluorescence intensity (a.u.) |
| GAAGCTGTCATCGCTGATGCGGCGAAGAGATCATCATCACCGGAGTCACCTAGTGCAG | 4450 fluorescence intensity (a.u.) |
| ATGCAGCCACACGGATGTTGGACGTCATTGTCTATAGTGTCGGAGTCACCTAGTGCAG | 4580 fluorescence intensity (a.u.) |
| CCCGCGGATCGATCGATCGCCGCCGCGCGCCTGGACGAGCCGGAGTCACCTAGTGCAG | 3300 fluorescence intensity (a.u.) |
| CCTTTCCGATTACGTGTTGGACCTTGACCCTAGGCCATATCGGAGTCACCTAGTGCAG | 49700 fluorescence intensity (a.u.) |
| TCTGTAGTAGTCATCATCACCTAGGTGCCTACCCTTTTGACGGAGTCACCTAGTGCAG | 3280 fluorescence intensity (a.u.) |

— paper PMC7819943, “Rice protein-binding microarrays: a tool to detect cis-acting elements near promoter regions in rice”
